Laboratory results as given in the supplement of paper PMC10600219.
Structures can show the parent of a compound that is named as a salt. The full ranking holds about 2,800 compounds; the median of “cell viability relative to vehicle” is about 0.98, and the lowest 2% start at about 0.45. This excerpt belongs to a sample that is enriched for the lowest values.

Each compound was assayed on NCI-H2228 alectinib-DTP (assay: cell viability relative to vehicle (fraction of vehicle); NCI-H2228 is an ALK-positive lung cancer line and DTP means drug-tolerant persister; higher = less growth inhibition). Details: 100 nM; treatment time 6 days.
Procedure, shortened: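 The 3114-agent TargetMol anti-cancer compound library was tested at 100 nM for 6 days on parental NCI-H2228 cells and on persister cells derived with 1000 nM of a targeted drug for 13 days. ATP readout by the CellTiter-Glo 3D Cell Viability Assay gave cell viability relative to DMSO vehicle-treated cells.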

SMILES	cell viability
O=C(O)c1ccc2c(c1)C(=O)c1ccccc1C2=O	1.08
O=c1cc(-c2ccc(O[C@@H]3O[C@H](CO)[C@@H](O)[C@H](O)[C@H]3O)cc2)oc2cc(O)c([C@@H]3O[C@H](CO)[C@@H](O)[C@H](O)[C@H]3O[C@@H]3OC[C@H](O)[C@H](O)[C@H]3O)c(O)c12 [Vaccarin]	0.919
C[C@H]1COC2(CCN(c3nc(=O)c4cc(C(F)(F)F)cc([N+](=O)[O-])c4s3)CC2)O1	1.05
CC(NC(=O)C(Cc1ccccc1)NC(=O)OCc1ccccc1)C(=O)CF (stereo unspecified)	0.979
CC(=O)NC(Cc1ccccc1)C(=O)O (stereo unspecified) [Afalanine]	0.984
COC[C@H](NC(=O)c1cnc(C)s1)C(=O)N[C@@H](COC)C(=O)N[C@@H](Cc1ccccc1)C(=O)[C@@]1(C)CO1 [Oprozomib]	0.371
Cc1cc(F)c(C(=O)Nc2cccc(-c3nncn3C(C)C)n2)cc1-n1cnc(C2CC2)c1 [Selonsertib]	0.918
O=c1[nH]c(=O)n([C@@H]2O[C@H](CO)[C@@H](O)[C@H]2O)cc1F [5-Fluorouridine]	0.837
Cn1nccc1Nc1nccc(-c2cc3c(s2)C(C)(C)N(CCN2CCOCC2)C3=O)n1	1.06
Cc1nc(-c2cn3c(n2)-c2ccc(-c4cnn(C(C)(C)C(N)=O)c4)cc2OCC3)n(C(C)C)n1 [Taselisib]	0.425
CC(C)n1ncnc1-c1cn2c(n1)-c1ccc(O[C@@H](C)C(N)=O)cc1OCC2	0.717
O[C@H]1[C@H]2c3cc4c(cc3CN3CCC(=C[C@@H]1O)[C@H]23)OCO4 [Lycorine chloride]	0.966
CC(=O)N[C@H]1CSSC[C@@H](C(N)=O)NC(=O)[C@H](C(C)C)NC(=O)[C@H](C)NC(=O)[C@H](Cc2c[nH]cn2)NC1=O [Exherin trifluoroacetate]	1.11
COc1cc2c(NC3CCN(C(C)C)CC3)nc(C3CCCCC3)nc2cc1OCCCN1CCCC1	1.15
N[C@@H](CCCCNC(=O)C(F)(F)F)C(=O)O [N-6-Trifluoroacetyl-L-lysine]	0.966
Cc1ncc(NC(=O)c2ccc(CN3CCN(C)CC3)c(C(F)(F)F)c2)cc1Nc1nccc(-c2cccnc2)n1 [Flumatinib]	1.15
Cc1ccc(C(=O)Nc2ccc(CN3CCN(C)CC3)c(C(F)(F)F)c2)cc1C#Cc1cnc2[nH]ncc2c1	0.423
Cc1ccc(C(=O)Nc2ccc(CN3CCN(C)CC3)c(C(F)(F)F)c2)cc1C#Cc1cnc2cccnn12 [Ponatinib]	0.834
Cc1ccc(C(=O)Nc2ccc(CN3CCN(C)CC3)c(C(F)(F)F)c2)cc1C#Cc1cnc2[nH]ncc2c1 [GZD824 Dimesylate]	0.33
CCN1CCN(Cc2ccc(NC(=O)c3ccc(C)c(NC(=O)c4cncc(-c5cccs5)c4)c3)cc2C(F)(F)F)CC1	0.789
CS(=O)(=O)Nc1ccc([N+](=O)[O-])cc1OC1CCCCC1	1.12
Cc1ccc(/C(=C\CN2CCCC2)c2ccccn2)cc1 [Triprolidine hydrochloride]	1.18
C/C(=N\NC(=S)N1CCC1)c1ccccn1	0.362
S=C(N/N=C1/CCCc2cccnc21)N1CCN(c2ccccn2)CC1	1.09

SMILES	cell viability
Cn1c(O)c(C2=c3ccccc3=NC2=O)c2ccccc21 [Methylisoindigotin]	0.85
CC(C)=CCc1cc2c(cc1O)oc(=O)c1c3ccc(O)cc3oc21 [Psoralidin]	1.15
CC(C)C[C@H](NC(=O)[C@H](CCc1ccccc1)NC(=O)CN1CCOCC1)C(=O)N[C@@H](Cc1ccccc1)C(=O)N[C@@H](CC(C)C)C(=O)[C@@]1(C)CO1 [Carfilzomib]	0.116
CC(C)c1nc(CN(C)C(=O)N[C@@H](CCN2CCOCC2)C(=O)N[C@H](CC[C@H](Cc2ccccc2)NC(=O)OCc2cncs2)Cc2ccccc2)cs1 [Cobicistat]	1.02
COc1ccc(C[C@H](NC(=O)[C@H](C)NC(=O)CN2CCOCC2)C(=O)N[C@@H](Cc2ccccc2)C(=O)C2(C)CO2)cc1 (stereo in doubt)	1.03
N[C@@H](CSCCB(O)O)C(=O)O	0.835
O=C(O)Cn1c2c(c3cc(F)ccc31)CN(C(=O)c1cccc3ccccc13)CC2 [Setipiprant]	1.18
CC(C)(C)c1ccc(C(=O)NC(=S)Nc2ccc(N)cc2)cc1 [Tenovin3]	0.734
CCCCCCCCCCCCCC(=S)NCCCC[C@H](NC(=O)OCc1ccccc1)C(=O)Nc1ccccc1 [Thiomyristoyl]	1.11
C/C=C1\NC(=O)[C@H]2CSSCC/C=C/[C@H](CC(=O)N[C@H](C(C)C)C(=O)N2)OC(=O)[C@H](C(C)C)NC1=O [Romidepsin]	0.116
O=c1nc(N2CCN(CC3CCCCC3)CC2)sc2c([N+](=O)[O-])cc(C(F)(F)F)cc12	0.985
CCC(Sc1nnc2c(n1)[nH]c1ccccc12)C(=O)N1c2ccccc2Sc2ccccc21 (stereo unspecified) [Inauhzin]	1.06
CCc1c2c(nc3ccc(OC(=O)N4CCC(N5CCCCC5)CC4)cc13)-c1cc3c(c(=O)n1C2)COC(=O)[C@]3(O)CC [Irinotecan]	1.07
CC[C@@]1(O)C(=O)OCc2c1cc1n(c2=O)Cc2cc3cc(O)ccc3nc2-1 [10-Hydroxycamptothecin]	0.304
CC[C@@]1(O)C(=O)OCc2c1cc1n(c2=O)Cc2cc3c(CN(C)C)c(O)ccc3nc2-1 [Topotecan hydrochloride]	0.245
CCc1c2c(nc3ccc(O)cc13)-c1cc3c(c(=O)n1C2)COC(=O)[C@]3(O)CC	0.263
CCc1c2c(nc3ccc(OC(=O)N4CCC(N5CCCCC5)CC4)cc13)-c1cc3c(c(=O)n1C2)COC(=O)[C@]3(O)CC [Irinotecan hydrochloride trihydrate]	1.05
CC[C@@]1(O)C(=O)OCc2c1cc1n(c2=O)Cc2cc3cc(O)ccc3nc2-1 [Hydroxy Camptothecine]	0.255
COc1ccc(S(=O)(=O)NCc2ccc(C(=O)NCCc3ccc(Cl)cn3)cc2)cc1	1.14
CN1CCN(c2ccc(C(=O)Nc3cc(-c4cccc(NS(=O)(=O)c5ccccc5)c4)[nH]n3)cc2)CC1	0.98
CC(C)Cc1ccc(-c2nc(-c3ccc(CN4CC(C(=O)O)C4)c(F)c3)no2)cc1 [S1p-receptor-agonist-1]	1.03
OC(CCN1CCCCC1)(c1ccccc1)C1CCCCC1 (racemic) [DL-trihexyphenidyl hydrochloride]	0.964
CCCC[S+]([O-])c1sc2nc(-c3cccs3)cc(-c3ccccc3)c2c1N (stereo unspecified)	1
Nc1c(S(=O)(=O)c2ccccc2)c2nc3ccccc3nc2n1-c1ccc(F)cc1	1.11

SMILES	cell viability
Cc1cccc(C)c1N(CC(=O)Nc1ccc(-c2ncon2)cc1)C(=O)C1CCS(=O)(=O)CC1 [Amenamevir]	0.926
CC(C)=CC(=O)CCC(=O)N1CCN(Cc2cc3nc(-c4cccc5[nH]ncc45)nc(N4CCOCC4)c3s2)CC1	0.892
O=C1Nc2ccccc2/C1=C/c1ccc(F)cc1	1.04
N#Cc1c(-c2ccccc2)cc(-c2cc(Br)ccc2O)[nH]c1=O	0.907
CC/C(=C(/c1ccc(/C=C/C(=O)O)cc1)c1ccc2[nH]ncc2c1)c1ccc(F)cc1Cl	1.07
CCOC(=O)c1c(C)[nH]c(C=C2C(=O)Nc3ccccc32)c1C [VEGFR2 Kinase Inhibitor I]	1.19
COc1c(O[C@@H]2O[C@H](CO)[C@@H](O)[C@H](O)[C@H]2O)cc2occ(-c3ccc(O)cc3)c(=O)c2c1O [Tectoridin]	1.03
CN(C)Cc1ccc(S(=O)(=O)n2ccc(/C=C/C(=O)NO)c2)cc1 [Resminostat hydrochloride]	1.15
Cc1[nH]c2ccccc2c1CCNC(=O)c1cccs1	0.919
Cc1[nH]c2ccccc2c1CCNCc1ccc(/C=C/C(=O)NO)cc1 [Panobinostat]	0.22
Cc1ccc(S(=O)(=O)Nc2cc(C(F)(F)F)ccc2C(=O)Nc2nc(-c3ccccc3)cs2)cc1	0.852
CCC(=O)O[C@]1(C(=O)CO)CC[C@H]2[C@@H]3CCC4=CC(=O)CC[C@]4(C)[C@H]3CC[C@@]21C [17 alpha-propionate]	0.936
NC[C@H]1OB(O)c2c(OCCCO)cccc21 [Epetraborole hydrochloride]	1.11
Cc1cc(O)c(-c2ccc(C(C)CN)cc2)c2c1[nH]c(=O)c1sccc12 (stereo unspecified)	0.15
O=C1C[C@@H](c2ccccc2)Oc2cc(O)cc(O)c21 [Pinocembrin]	0.964
C[C@H](CCOc1cccc(CC(=O)O)c1)N(Cc1cccc(C(F)(F)F)c1Cl)CC(c1ccccc1)c1ccccc1	0.781
C=C1CC[C@H]2C(=C)CC[C@H]3C(=C)C(=O)O[C@@H]3[C@@H]12 [Dehydrocostus Lactone]	0.984
CC(C)=CCC[C@](C)(O)[C@H]1CC[C@]2(C)[C@@H]1[C@H](O)C[C@@H]1[C@@]3(C)CC[C@H](O)C(C)(C)[C@@H]3CC[C@]12C [(20S)-Protopanaxadiol]	0.908
Cc1c(-c2ccc(N3CCc4cccc(C(=O)Nc5nc6ccccc6s5)c4C3)nc2C(=O)O)cnn1CC12CC3CC(CC(C3)C1)C2	0.806
CCn1cc(C(=O)O)c(=O)c2c(N)c(F)c(NC3CCCCC3)cc21	1.1
Cc1ccc(S(=O)(=O)Cc2nc(-c3ccc(C(=O)NCc4cccnc4)cc3)oc2C)cc1	0.955
O=C(NCc1ccc(S(=O)(=O)c2cc(F)cc(F)c2)cc1)c1ccc2nccn2c1	0.34
CC1(C)CC[C@]2(C(=O)O)CCC3=C([C@@H](CCl)C[C@@H]4[C@@]5(C)C[C@H](O)[C@H](O)[C@@](C)(C(=O)O)[C@@H]5CC[C@@]34C)[C@@H]2C1 [Senegenin]	0.889
